Source: PubChem BioAssay

Test: COS7 lysate on small-molecule microarray, probe aHis, 635 nm (AID 1123);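 also: z-score combines 667nm fluorescence intensity with signal-to-noise per printed compound spot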
Details: COS7 cell lysate, fluorescence, higher = more signal

SMILES | composite z-score
COC(=O)c1c(CC[C@@H](CO)NC(=O)N[C@@H](Cc2ccccc2)Cn2cc(-c3ccccn3)nn2)oc(C(=O)N2CCOCC2)c1C(=O)OC | 0.0795
C=CCN1C(=O)[C@]2(O[C@H](CCO)[C@@H]([Si](C)(C)c3ccc(OC)cc3)[C@@H]2C)c2cc(N(C=O)c3ccccc3)ccc21 | 0.225
[N-]=[N+]=Nc1ccccc1[C@H]1OC(c2ccc(OCCCO)cc2)=N[C@@]1(CCS(=O)(=O)c1ccccc1)C(=O)NCc1ccccc1 | 2.3
O=C1OCCC=C[C@H]2OC34C=CCN(CCN5CCOCC5)C(=O)[C@H]3N(CCCCCO)C(=O)[C@@H]4C12 (stereo partly drawn) | 2.4
O=C1O[C@@H](c2ccccc2)[C@@H](c2ccccc2)N2[C@@H](c3ccc(OCCO)cc3)[C@]3(C(=O)Nc4ccc(C#CCCO)cc43)[C@@H](C(=O)NC[C@H](O)c3ccccc3)[C@H]12 | 1.66
CN1C(=O)C2C=CC(C(O)c3ccccc3)N(N3CCCCC3)C2C1=O (stereo not drawn) | 2.37
O=C1NC(=O)C2C1C=CC(C(O)c1ccc(I)cc1)N2Nc1ccc(Cl)cc1Cl (stereo not drawn) | 1.61

Test: compound binding in COS7 lysate, probe aLAP1, primary screen, cell lysate, small-molecule microarray (AID 1124);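 also: lysate comes from COS7 cells expressing LAP1 and is applied at 0.3 µg/mL; score merges spot fluorescence near 667 nm with signal-to-noise over triplicate slides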
Details: probe aLAP1, fluorescence, higher = more signal

SMILES | composite z-score
CN1C(=O)C2C=CC(C(O)c3ccc(F)cc3)N(N(c3ccccc3)c3ccccc3)C2C1=O (stereo not drawn) | 0.0833
Cc1ccc(S[C@]2(C(=O)O)CC(=O)N(Cc3ccccc3C(F)(F)F)[C@@H]2c2ccc(CO)cc2I)cc1 | 1.51
C[N+](C)(C)CCCC[C@@H]1NC(=O)[C@@H]2C[C@H](C(=O)NCCCCCN)[C@H](c3ccc(O)cc3)N2C1=O | 1.02
COCCOC(=O)N1C(=O)[C@@]2(c3cc(C#CCCO)ccc31)[C@H](c1ccc(O)cc1)N1[C@H](c3ccccc3)[C@H](c3ccccc3)OC(=O)[C@H]1[C@@H]2C(=O)N1CCN(c2ncccn2)CC1 | 0.782
O=C(CS)NCCCCCNC(=O)[C@@H]1C[C@@H]2C(=O)NCC(=O)N2[C@@H]1c1ccc(O)cc1 | 0.144
O=C1C2C=CC(C(O)C=Cc3ccc([N+](=O)[O-])cc3)N(n3cnnc3)C2C(=O)N1Cc1ccccc1 (stereo not drawn) | 1.04
C=C(/C(=C/C[C@H](OC(=O)c1ccncc1)c1ccc(OCCO)cc1)c1cc(C(=O)OC)ccc1OC)C(C)C | 0.284
CN(C)CCCC[C@@H]1NC(=O)[C@H]2C[C@@H](C(=O)NCCCCCN)[C@@H](c3cccc(OCCO)c3)N2C1=O | 1.12
CCCNC(=O)[C@@H]1c2ccccc2C(=O)N(Cc2ccccc2OC)[C@H]1c1ccc(CO)cc1 | 0.614
Cc1ccc(S[C@]2(C(=O)O)CC(=O)N(C(C)C)[C@@H]2c2ccc(CO)cc2)cc1 | 1.14
COCCCNC(=O)[C@@]1(CCS(=O)(=O)c2ccccc2)N=C(c2ccc(OCCCO)cc2)O[C@H]1c1ccccc1N=[N+]=[N-] | 0.743
C=CC[C@@]1(C(=O)N2CCCCC2)N=C(c2ccc(OCCCO)cc2)O[C@@H]1c1ccccc1CN=[N+]=[N-] | 1.06
C#CCN1[C@@H](Cc2ccc(O)cc2)C(=O)O[C@H](Cc2ccccc2)[C@@H]1/C=C/C1CC1 | 0.472
OCC1C=C(/C=C/c2ccccc2)CN1Cc1ccccc1Br (stereo not drawn) | -0.0831
COc1ccc(C(=O)Nc2ccc(CN3C(=O)[C@]4(O[C@H](CC(=O)N5CCC[C@H]5CO)[C@@H]([Si](C)(C)c5ccc(OC)cc5)[C@@H]4C)c4ccccc43)cc2)cc1 | 0.394
CO[C@H]1O[C@H](CO)[C@@H](OC(=O)Nc2ccccc2-c2ccccc2)[C@H](OC(=O)Nc2ccccc2-c2ccccc2)[C@@H]1OC(=O)Nc1ccccc1-c1ccccc1 | 0.75
O=C1C[C@@](C(=O)NCc2ccccc2)(c2ccc([N+](=O)[O-])cc2)[C@@H](c2ccc(CO)cc2)N1CC12CC3CC(CC(C3)C1)C2 | 2.12
C=C(CCCC)/C(=C/C[C@H](OC(C)=O)c1ccc(OCCO)cc1)c1cnc2ccccc2c1 | 0.117
COC(=O)[C@]1(Cc2ccccc2)N=C(c2ccc(OCCCO)cc2)O[C@@H]1c1ccccc1N=[N+]=[N-] | 0.209
COC(=O)C(CC#Cc1ccc2c(c1)[C@]1(C(=O)N2)[C@H](c2ccc(O)cc2)N2[C@H](c3ccccc3)[C@H](c3ccccc3)OC(=O)[C@H]2[C@@H]1C(=O)N1CCN(c2ncccn2)CC1)C(=O)OC | 0.415
CO[C@H]1O[C@H](CO)[C@@H](OC(=O)Nc2ccc(Br)cc2)[C@@H]2OC(=O)[C@H](Cc3cccc(Br)c3)C/C=C/C[C@@H](Cc3cccc(Br)c3)C(=O)O[C@@H]12 | -0.0838
